Data published in PubChem BioAssay AID651864 (Broad Institute, 2012).
Potency and affinity values are given separately. Active and inactive are the calls of the source. Where a call stands in place of a potency, no number is given. How the calls were made is not given here.

Test: HeLa cell cytotoxicity, dose response, cytotoxicity control, 24 h, plate reader, powder samples, set 3 (AID 651864)
Conditions: HeLa viability, CellTiter-Glo ATP luminescence; series mostly up to 80 µM

Structure (SMILES)	outcome
CC1(NC(=O)Cc2ccc(-c3ccccc3)cc2)COC1	inactive
O=C(Cc1ccccc1F)NC1CCCC1	inactive
CCn1nnnc1NCc1ccccc1N1CCCC1	inactive
CCn1nnnc1NCc1ccc(C(C)C)cc1	inactive
O=C(Cc1ccc(-c2ccccc2)cc1)NC1CCCC1	inactive
CCn1nnnc1NCc1cccc(N2CCCC2)c1	inactive
O=C(Cc1ccc(-c2ccccc2)cc1)NC1CC1	inactive
O=C(Cc1ccc(-c2ccccc2)cc1)NC1CCOCC1	inactive
CCn1nnnc1NCc1cccc(OC)c1	inactive
CCCn1nnnc1NCc1ccc(C(C)C)cc1	inactive
O=C(Cc1cccc(OC(F)(F)F)c1)NC1CCCC1	inactive
CCCCn1nnnc1NCc1ccc(N2CCCC2)cc1	inactive
O=C(Cc1ccccc1Cl)NC1CCCC1	inactive
c1ccc(-n2nnnc2NCc2ccc(N3CCCC3)cc2)cc1	inactive
Cc1ccccc1CC(=O)NC1CCCC1	inactive
CC(C)c1ccc(CNc2nnnn2C)cc1	inactive
CC(C)NC(=O)Cc1ccc(-c2ccccc2)cc1	inactive

Structure (SMILES)	outcome
CCn1nnnc1NCc1ccc(N2CCCCC2)cc1	inactive
O=C(Cc1ccccc1C(F)(F)F)NC1CCCC1	inactive
Fc1ccc(Cn2nnnc2NCc2ccc(N3CCCC3)cc2)cc1	inactive
CCn1nnc(NCc2ccc(C)cc2)n1	inactive
Cn1nnnc1NCc1ccc(N2CCCC2)cc1	inactive
O=C(Cc1ccc(-c2ccccc2)cc1)NC1CCC1	inactive
CCn1nnnc1CCc1ccc(N2CCCC2)cc1	inactive
CCn1nnnc1NCc1ccc(N2CCCC2)cc1	inactive
Cc1ccc(Cn2nnnc2NCc2ccc(N3CCCC3)cc2)cc1	inactive
CC(C)(C)OC(=O)N1CC(NC(=O)Cc2ccc(-c3ccccc3)cc2)C1	inactive
c1ccc(Cn2nnnc2NCc2ccc(N3CCCC3)cc2)cc1	inactive
O=C(Cc1ccccc1OC(F)(F)F)NC1CCCC1	inactive
COc1ccc(CC(=O)NC2CCCC2)cc1	inactive
O=C(NCc1ccc(-c2ccccc2)cc1)C1CCCC1	inactive
CS(=O)(=O)c1ccc(CC(=O)NC2CCCC2)cc1	inactive
CCCn1nnnc1NCc1ccccc1Cl	inactive
O=C(Cc1cccc(F)c1)NC1CCCC1	inactive
